Compounds with a hit are over-represented: about 7.4% of the library has one in this group of screens.
ERK AVP inh: blocks ERK signaling stimulated by vasopressin | HEK293-V1b, vasopressin-stimulated pERK AlphaScreen | Potency, µM (top dose mostly 57.5 µM), inactives show at the top dose activity, negative = inhibition, actives largely listed as inhibitors | 72,000 tested, 0.99% active | AID 995; further: on the % scale 0 is the no-effect control and ±100 the full control effect; nearly all actives have a fitted effect of over 55% in size
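Overnight-seeded V1b-HEK293 cells in 1% FBS got compound, then vasopressin (25 nM final, 5 min, 37C), then lysis buffer. AlphaScreen detection of phospho-ERK; activity normalized to basal and full-stimulation controls.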
Tau fil binding: binds recombinant human tau filaments | recombinant tau filaments, thioflavin S fluorescence, 15 h; filaments grown with octadecylsulfate alongside compound | Potency, µM (titrated, usually from 57.1 µM), without a hit: top-dose activity change, negative = inhibition | 71,000 tested, 2% active | AID 596;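 further: on the % scale 0 is the no-effect control and ±100 the full control effect; actives lower thioflavin S fluorescence by blocking filaments or displacing dye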
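Quantitative HTS: thioflavine S signal from ODS-induced tau filaments, excited at 450 nm, emission 510 nm. Conditions: 1 uM tau, 30 uM ODS, 15 h at 37 C, pH 7.4.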
TSHR agonist: TSH receptor (human) agonism; HEK293-CNG-TSHR cells (CNG channel as cAMP sensor), membrane potential dye, cAMP; Potency, µM (top dose mostly 57.1 µM), for the others: at the top dose activation, usual class: activators; 73,000 tested, 0.48% active; active means well fitted activation curve with a large enough effect in the main read-out, with a control signal flat, not every such curve was filed as active; inconclusive means small, poorly fitted or top-dose-only effect, or a change in a side signal; inactive means no such curve, though single readings can be large or run the other way; % of control where 0% means no effect;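 further: the control signal comes from parental cells without the receptor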
Target sequence (P16473 whole entry, looked up): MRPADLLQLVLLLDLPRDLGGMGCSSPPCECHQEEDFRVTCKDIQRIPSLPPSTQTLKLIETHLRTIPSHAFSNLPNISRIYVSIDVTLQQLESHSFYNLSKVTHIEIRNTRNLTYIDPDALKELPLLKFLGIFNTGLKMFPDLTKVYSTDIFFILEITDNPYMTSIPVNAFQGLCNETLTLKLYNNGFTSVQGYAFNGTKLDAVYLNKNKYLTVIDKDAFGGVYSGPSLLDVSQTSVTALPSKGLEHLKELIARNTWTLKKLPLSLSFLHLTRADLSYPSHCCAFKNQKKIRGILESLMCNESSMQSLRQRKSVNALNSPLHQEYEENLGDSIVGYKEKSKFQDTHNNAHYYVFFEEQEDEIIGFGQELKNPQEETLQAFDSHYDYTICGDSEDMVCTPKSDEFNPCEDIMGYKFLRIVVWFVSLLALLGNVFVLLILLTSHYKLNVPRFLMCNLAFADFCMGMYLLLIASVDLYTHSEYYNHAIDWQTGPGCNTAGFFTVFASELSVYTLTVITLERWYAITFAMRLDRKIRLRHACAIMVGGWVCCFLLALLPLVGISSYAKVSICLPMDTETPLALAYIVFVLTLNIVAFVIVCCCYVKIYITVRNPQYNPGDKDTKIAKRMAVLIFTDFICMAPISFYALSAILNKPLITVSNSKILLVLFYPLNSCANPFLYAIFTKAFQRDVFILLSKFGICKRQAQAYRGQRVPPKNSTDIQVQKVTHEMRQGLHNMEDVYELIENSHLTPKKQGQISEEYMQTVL
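HEK 293 cells stably expressing TSHR and a cAMP-gated CNG channel; parental CNG-only cells as counterscreen. Cells preloaded 60 min with membrane potential dye plus 100 uM RO 20-1724, then compound 30 min; fluorescence read at 590 nm.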
HEK293 cAMP ctrl: counter-screen for TSHR agonists: cAMP increase in parental HEK293 | 73,000 tested, 2.5% active | Potency, µM (highest dose often 57.1 µM), for the others: top-dose activation, usual class: activators | AID 938 | parental HEK293 CNG cAMP sensor, membrane potential fluorescence; further: % of control where 0% means no effect; nearly all actives have a fitted effect of over 55% in size
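Parental HEK 293 cells stably expressing a cAMP-gated CNG channel were loaded with membrane potential dye containing 100 uM RO 20-1724 for 60 min. Compound added for 30 min; depolarization read as fluorescence intensity at 590 nm.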
CRE-bla Fsk: CRE-bla signaling modulation under forskolin stimulation; CHO CRE-bla reporter (cAMP response element driving beta-lactamase), forskolin EC10, beta-lactamase ratio; Potency, µM (top dose mostly 38.2 µM), inactives show at the highest dose activity change, negative = inhibition, most hits filed as activators; 71,000 tested, 2.5% active; AID 662; active means well fitted activation curve with a large enough effect in the signal ratio, with a control signal flat, not every such curve was filed as active; inconclusive means small, poorly fitted or top-dose-only effect, or effect the other way, or a change in a side signal; the % refers to the signal ratio; further: % of control where 0% means no effect
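Titrated compounds plus EC10 NKH 477 on CHO CRE-bla cells, 3 h, 37 °C. CCF4, 2 h RT. Ratio 460/530 nm → AC50.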
* hit, by the source's call; ? = inconclusive; . = not tested or not shown; [ ] = dose if it differs, or a comment. Unless noted, the call rests on the fitted dose curve; in most records, active means well fitted curve in the direction sought with a large enough effect; inconclusive means small, poorly fitted or top-dose-only effect, or another doubt; inactive means no such curve, though single readings can be large; an effect the other way counts as inactive or inconclusive. Potency means the concentration at half of the fitted maximal effect.

SMILES	ERK AVP inh	Tau fil binding	TSHR agonist	HEK293 cAMP ctrl	CRE-bla Fsk
COc1cc(/C=C/C(=O)CC(=O)/C=C/c2ccc(O)c(OC)c2)ccc1O	32µM*	325%	?	-19%	?
Cc1oc(-c2cccc(Cl)c2)nc1CN1CCCC(C(=O)NCc2ccco2)C1 (configuration not stated)	1%	29%	6%[11.4 µM]	17%	-24%
CC(C)=C[C@H]1[C@@H](COC(=O)c2ccccc2Cl)C1(C)C	-7%[11.5 µM]	1%[11.4 µM]	?	?	-2%[7.6 µM]
Nc1ncnc2c1ncn2CCCCC(=O)O	-22%[11.5 µM]	-4%[11.4 µM]	-5%[11.4 µM]	6%[11.4 µM]	-2%[7.6 µM]
CCOC(=O)c1c(NC(=O)CSc2nnc(-c3cccnc3)n2Cc2ccco2)sc(C)c1C	10%	26%	?	?	4µM*
Cc1cccc(-n2c(SCC(=O)Nc3nnc(C)s3)nnc2-c2ccoc2C)c1	15%	16µM*	-1%	14%	-2%
CCOC(=O)c1nnc2cc(-c3ccccc3)nn2c1C	4%	16µM*	-11%	-13%	9%
CCCCN(C(=O)c1ccc(Cl)cc1)C1CC2CCC(C1)N2C (configuration not stated)	-16%	16µM*	-2%	10%	-8%
COc1cc(NC(=O)c2cc3c(C)nc4ccccc4c3o2)cc(OC)c1OC	?	458%	-4%	-6%	1.6µM*
Cn1c(C[C@@H](O)c2nc3ccccc3n2C)nc2ccccc21	-26%[11.5 µM]	-11%[11.4 µM]	-1%[11.4 µM]	11%[11.4 µM]	1%[7.6 µM]
CCOC(=O)c1nn(-c2ccc(OC)cc2)c(=O)c2c(N)scc12	?	16µM*	-2%	-2%	6%
COc1cccc(Cn2c(=O)c(-c3cccc(C#N)c3)nc3cnc(N4CCN(C)CC4)nc32)c1	37%	3.2µM*	?	-78%	?
CCCn1c(NC(=O)C2CCN(S(=O)(=O)c3cccs3)CC2)nc2ccccc21	13µM*	22%	?	?	?
COC(=O)N1CCC[C@@]2(CCN(C(=O)Nc3cccc(F)c3)C2)C1	15%	5%	?	7.9µM*	0%
CN(Cc1ccco1)c1ccnc(-c2ccoc2)n1	0%	86%	-1%	-12%	2%
CC(=O)NC(c1ccco1)c1ccc2cccnc2c1O (configuration not stated)	16µM*	-13%	1%	2%	-3%
Cc1ccc(C[C@H](Cc2nc3ccccc3[nH]2)c2nc3ccccc3[nH]2)cc1	.	124%	22%	1%	?
CC(C)CO/N=C1/C[C@@H](O)[C@@H](O)[C@@H]2[C@@H]3C(=O)N(C(C)(C)C)C(=O)[C@H]3CC[C@@H]12	3%[11.5 µM]	.	-7%[11.4 µM]	4%[11.4 µM]	.
C=CCNc1ncnc2c1[nH]c1ccccc12	?	-3%	27%	20%	6%
COC(=O)C1=C(C)NC(C)=C(C(=O)OC)C1c1cc2ccc(C)cc2[nH]c1=O	23%	2%	16µM*	22%	1%
Cc1c(C(=O)Nc2ccc3c(c2)OCO3)sc2nc(-c3ccccc3)cn12	6%	166%	?	?	4%
Cc1ccc(S(=O)(=O)N2CCN(C(=O)CN3CCOCC3)C2c2ccccc2)cc1 (configuration not stated)	-14%	3%	?	20µM*	5%
O=c1[nH]ncc2ccccc12	-3%	-5%	0%	8%	-8%
CC(CCc1ccccc1)NC(=O)C1CCCN(C(=O)c2cc3sccc3n2C)C1 (configuration not stated)	25µM*	-2%	?	?	-19%
O=c1c(-c2ccccc2)nc2cnc(Nc3ccccc3)nc2n1Cc1cccs1	20%	41%	0%	13%	?
SMILES	ERK AVP inh	Tau fil binding	TSHR agonist	HEK293 cAMP ctrl	CRE-bla Fsk
CC(C)CNC(=O)COc1ccc2c3c(c(=O)oc2c1)CCC3	-26%	10%	-1%	6%	18%
COc1cccc([C@@H]2Oc3ccc(OC)cc3/C(=N/O[C@@H](C)CN3CCCCc4nc(C)c(C)cc43)[C@@H]2O)c1	10%[11.5 µM]	.	?	?	.
Oc1ccccc1C1=NCCNC(C(F)(F)C(F)F)=C1	-28%	16µM*	0%	-3%	?
CCOc1ccc(-c2nc(CSCC(=O)N3CCN(c4cccc(OC)c4)CC3)c(C)o2)cc1	13µM*	181%	7%	-5%	?
COc1cccc(CNc2nc3ccccc3n2CCN2CCCCC2)c1OC	-18%	5%	11%	12%	10µM*
COc1ccc(NCc2nnc(SCC(=O)Nc3cc(C(F)(F)F)ccc3Cl)o2)cc1	-15%	20µM*	-16%	-7%	-4%
c1csc(CNc2nc(-c3ccoc3)nc3ccccc23)c1	-21%	25µM*	30%	10%	-9%
Cc1ccc(-n2ncc3c(=O)n(CC(=O)OCc4ccccc4)cnc32)cc1	-11%	-7%	?	25µM*	-2%
O=c1c(-c2ccc(O)cc2)coc2c(C3OC(CO)C(O)C(O)C3O)c(O)ccc12 (configuration not stated)	7%	.	.	.	.
O=C1C2C3CCCC3=C3CCCC3C2C(=O)N1c1cccc(Cl)c1 (configuration not stated)	3%	-2%	?	?	-4%
CCCCCCCCCCCCCCCC(=O)NC[C@@H](COP(=O)([O-])OCC[N+](C)(C)C)OCC	?	176%	.	20%	?
O=S(=O)(c1ccccc1)N1CCC2(CCCN(c3ccccc3)C2)CC1	16%	-5%	?	25µM*	8%
CCN1c2ccccc2-c2nc3ccccc3n2C1c1ccccn1 (configuration not stated)	2%	25%	?	16µM*	13µM*
COC(=O)c1ccccc1NC(=O)NCc1ccco1	?	-9%	9%	5%	-6%
COc1cccc(Cn2c(=O)c(CCc3ccccc3)nc3cnc(N4CCNCC4)nc32)c1	-20%	99%	-2%	11%	?
CC(=O)N1CCN(c2ccc(NCc3ccc(F)cc3)cc2)CC1	-6%	?	0%	3%	5%
COc1ccc(-c2nc(C#N)c(NC(C)c3ccccc3)o2)cc1OC (configuration not stated)	16µM*	7%	21%	-13%	?
N#Cc1sc2nc3c(c(-c4cccnc4)c2c1N)CCC3	?	-16%	26%	1%	?
O=c1cc(-c2cccc(O)c2O)oc2ccccc12	-41%	-18%	27%	23%	?
O=C(Cn1cnc2c(cnn2-c2ccc(F)cc2)c1=O)N1CCCc2ccccc21	?	4%	24%	24%	-2%
COc1cc(C2c3c(-c4cc(C)cc(C)c4O)n[nH]c3C(=O)N2CCCO)cc(OC)c1OC (configuration not stated)	-2%	14%	14%	-5%	16%
Cc1noc(C)c1-c1ccc2ncnc(Nc3ccc(F)cc3)c2c1	14%	8%	10%	12%	14%
C[C@H](CO)NC(=O)[C@@H]1C[C@H]1[C@@H](NP(=O)(c1ccccc1)c1ccccc1)c1ccccc1	3%	-8%	?	16µM*	-14%
